In article PMC4336329 (PLoS ONE, 2015):
The whole screen tested about 310,000 compounds, of which about 2,200 (0.71%) showed an effect of 50% or more. The effect is printed as a negative number. This excerpt belongs to a sample that is enriched for strong results.

The compounds below were run against human ether-à-go-go-related gene (hERG) potassium channel (human, UniProt Q12809) (assay: primary screen, population patch clamp on CHO cells stably expressing hERG; higher = less effect of the substance).
Sequence of human ether-à-go-go-related gene (hERG) potassium channel (Q12809 whole entry, looked up): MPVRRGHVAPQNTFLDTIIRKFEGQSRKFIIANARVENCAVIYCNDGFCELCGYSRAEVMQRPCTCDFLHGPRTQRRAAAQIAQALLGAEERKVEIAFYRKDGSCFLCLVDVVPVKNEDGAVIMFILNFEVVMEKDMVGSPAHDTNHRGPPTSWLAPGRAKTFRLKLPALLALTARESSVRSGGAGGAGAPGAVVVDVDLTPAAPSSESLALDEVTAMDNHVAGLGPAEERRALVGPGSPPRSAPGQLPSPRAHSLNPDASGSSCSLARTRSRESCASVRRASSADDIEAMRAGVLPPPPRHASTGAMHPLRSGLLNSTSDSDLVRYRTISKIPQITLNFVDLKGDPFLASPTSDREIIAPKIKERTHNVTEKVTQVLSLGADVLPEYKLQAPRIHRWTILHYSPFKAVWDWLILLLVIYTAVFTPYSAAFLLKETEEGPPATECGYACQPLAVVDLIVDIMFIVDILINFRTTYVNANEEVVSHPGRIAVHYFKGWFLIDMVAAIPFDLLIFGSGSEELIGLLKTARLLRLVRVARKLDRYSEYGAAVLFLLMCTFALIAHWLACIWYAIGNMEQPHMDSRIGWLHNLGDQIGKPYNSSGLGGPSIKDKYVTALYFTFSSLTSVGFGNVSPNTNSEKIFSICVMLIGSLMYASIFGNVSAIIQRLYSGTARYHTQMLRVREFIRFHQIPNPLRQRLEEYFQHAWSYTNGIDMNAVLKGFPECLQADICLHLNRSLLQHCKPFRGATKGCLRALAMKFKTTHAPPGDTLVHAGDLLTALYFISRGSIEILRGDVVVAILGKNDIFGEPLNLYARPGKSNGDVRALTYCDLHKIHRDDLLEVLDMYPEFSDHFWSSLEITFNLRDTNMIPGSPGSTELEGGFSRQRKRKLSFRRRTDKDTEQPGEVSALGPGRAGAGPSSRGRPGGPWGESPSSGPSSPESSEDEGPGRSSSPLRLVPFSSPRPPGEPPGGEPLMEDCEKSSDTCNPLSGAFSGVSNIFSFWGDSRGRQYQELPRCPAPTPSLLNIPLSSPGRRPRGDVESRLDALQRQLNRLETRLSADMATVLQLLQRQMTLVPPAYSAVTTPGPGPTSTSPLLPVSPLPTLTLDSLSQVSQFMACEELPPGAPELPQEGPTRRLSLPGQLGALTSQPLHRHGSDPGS

SMILES | hERG current change (%, negative = inhibition) at 1uM
COc1ccc(C(=O)C2CCCN(Cc3ccc4nonc4c3)C2)cc1F (stereo not shown) | 3.27%
CCOC(=O)c1c(CN2CCCCC2)n(C)c2cc(Br)c(OC)cc12 | 9.14%
COc1cc(NS(=O)(=O)c2ccc(NC(=O)COc3ccccc3Cl)cc2)nc(OC)n1 | 4.62%
CCCCCCN1C2=NCCCN2c2ccccc21.Cl | -73.7%
Br.CCCCCCCCCn1c2c(c(=N)c3c1CCC3)CCC2 | -65.5%
CCOc1ccccc1CN1CCN(Cc2cccc3nonc23)CC1CCO (stereo not shown) | -50%
Cc1csc(NC(=O)CSc2nnc(CCNC(=O)c3ccc(Cl)c(Cl)c3)n2C)n1 | 2.76%
COc1ccc(-n2nc3c(N4CCC(C(=O)NCCc5ccco5)CC4)nnc(C)c3c2C)cc1 | 19.1%
CSc1nc(NCc2ccccc2)c2c3c(sc2n1)CN(C)CC3 | -64.2%
Cc1ccccc1-[n+]1c(-c2ccccc2)cc(-c2ccccc2)cc1-c1ccccc1.[O-][Cl+3]([O-])([O-])[O-] | -55.8%
CC(C)(C)OC(=O)N1CCC(C(N)=O)CC1 | 5.04%
Cc1cc(C)nc(/N=C(\N)Nc2ccc(C(C)C)cc2)n1 | -3.29%
Cc1ccc(CNC(=O)c2cnccn2)cc1 | 11.4%
CC(=O)[O-].[K+].c1ccc2c(c1)OCCOCCOc1ccccc1OCCOCCO2 | -80.7%
COc1cc(C(CCN2CCCC2)c2c(OC)cc(OC)c3c(-c4ccccc4)cc(=O)oc23)cc(OC)c1OC (stereo not shown) | -10.9%
O=C1C(=O)N(CCN2CCOCC2)C(c2cccc(Cl)c2)/C1=C(\O)c1ccc2c(c1)OCCO2 (stereo not shown) | 2.15%
COc1ccc(C(C(O)C(=O)c2c[nH]c3ccccc23)N2CCN(c3ccc(OC)cc3)CC2)cc1 (stereo not shown) | 2.28%
Cc1nc2cc3nc(C)sc3cc2s1 | 3.19%
Cc1oc(-c2ccc(Cl)cc2)nc1CN1CCC(C(=O)NCc2ccco2)CC1 | -58.3%
CCOC(=O)C1(Cc2cccc(OC)c2)CCN(Cc2ccc(C)s2)CC1 | -53.1%
CCN(C(=O)CSc1ncnc2c1cnn2-c1ccccc1)C1CCS(=O)(=O)C1 (stereo not shown) | 9.57%
CCc1ccc(C(C(=O)NC2CCCC2)N(Cc2cccnc2)C(=O)c2csnn2)cc1 (stereo not shown) | 2.84%

SMILES | hERG current change (%, negative = inhibition) at 1uM
COc1ccccc1N1CCN(Cc2ccccc2)CC1.O=C(O)C(=O)O | 6.85%
O=C1CCN(Cc2ccccc2)CCN1[C@H](COc1ccccc1)c1ccccc1 | 2.66%
Cc1cccc(NC(=O)Nc2c(C)n(C)n(-c3ccccc3)c2=O)c1 | 9.37%
CCCCN(CCCC)c1nc(-c2ccncc2)nc2ccccc12 | 12%
Cc1cc(Cl)cc(Br)c1OCCCCn1cncn1 | -0.515%
Cc1c(CC(=O)N2C[C@H]3C[C@@H](C2)c2cccc(=O)n2C3)c(=O)oc2cc3occ(C(C)(C)C)c3cc12 | -56.8%
Cc1ccc(C2=NN=C(NC(=O)CSc3nnc4c5ccccc5n(C)c4n3)SC2)cc1 | 8.27%
COc1ccc(Cn2c(=N)c(C(=O)NCC3CCCO3)cc3c(=O)n4ccccc4nc32)cc1 (stereo not shown) | -85%
CC(=O)Nc1ccc(NC(=O)C(C)OC(=O)CNC(=O)c2cccs2)cc1 (stereo not shown) | 12.5%
CCCCn1c(N)c(N(CC(C)C)C(=O)C2CCN(S(=O)(=O)c3ccc(C)cc3C)CC2)c(=O)[nH]c1=O | 2.62%
CCOc1ccc2[nH]c(=O)c(CN(CCN3CCOCC3)Cc3nnnn3C(C)(C)CC)cc2c1 | 12.1%
CCC1CCCCN1CC(=O)c1ccc(OC(F)F)cc1 (stereo not shown) | -80.2%
CC(C)Cc1cc(C(=O)O)n[nH]1 | 5.43%
CCCN1CCN(C(=S)Nc2ccc([N+](=O)[O-])cc2)CC1 | -11%
Cc1c(C(=O)N(CCc2ccccc2)Cc2ccccc2)cccc1[N+](=O)[O-] | 12.7%
COc1ccc(CN2CCC(C(=O)c3ccc(Cl)cc3)CC2)cc1 | -80.9%
CCc1nnc(NC(=O)C(C)N2C(=O)C3C4C=CC(C4)C3C2=O)s1 (stereo not shown) | 3.03%
CCN1c2ccccc2-c2nc3ccccc3n2C1c1cccs1 (stereo not shown) | 4.28%
O=C1OCCC1Sc1nnc(-c2ccc3c(c2)OCO3)n1-c1ccccc1 (stereo not shown) | 4.75%
CC[N+](C)(C)CCN(Cc1ccc(Cl)cc1)c1ccccn1.[Br-] | -33.2%
CN(C)CCCOC(=O)c1cc2ccccc2o1.Cl | 13%
CC1=C(C(=O)Nc2ccccc2F)C(c2ccsc2)C2=C(CC(C)(C)CC2=O)N1 (stereo not shown) | 1.33%

SMILES | hERG current change (%, negative = inhibition) at 1uM
O=S(=O)(Nc1cc(F)ccc1F)c1cccc2nsnc12 | 14.5%
N#Cc1c(NC(=O)CCCN2C(=O)c3ccccc3C2=O)oc(-c2ccccc2)c1-c1ccccc1 | -0.65%
CC1=CCC(C(=O)O)C(C(=O)Nc2cccnc2)C1 (stereo not shown) | 5.97%
O=C(C1CCCN(S(=O)(=O)c2ccccc2)C1)N1CCN(c2ccccc2)CC1 (stereo not shown) | -12.7%
O=C(Nc1cc(=O)[nH]c2ncnn12)c1ccc(Cl)cc1Cl | -2.66%
CCOc1ccc(CN2CCN(Cc3c[nH]c4ccccc34)CC2)cc1.O=C(O)C(=O)O | -85.8%
COCCCN(C)C1CCN(C(=O)Nc2ccc(F)cc2)CC1 | -2.37%
Cc1nc2c(-c3ccccc3)c[nH]n2c(=O)c1Cc1ccccc1 | 13.3%
CCOC(=O)C1(Cc2ccccc2)CCN(Cc2ccc(C)s2)CC1 | -2.06%
O=C(/C=C/c1ccc(F)cc1)NCCCN1CCN(CCCNC(=O)/C=C/c2ccc(F)cc2)CC1 | -72.5%
CC(C)Oc1cccc(C(=O)C2CCCN(Cc3cccn3-c3cccnc3)C2)c1 (stereo not shown) | 12.4%
CCN1CCN(c2nc3c(c(=O)[nH]c(=O)n3C)n2Cc2ccccc2)CC1 | 1.8%
COc1ccc(OC)c(S(=O)(=O)N2CCC(C(=O)NCc3ccccc3OC)CC2)c1 | 3.09%
Cc1ccc(C(=O)N/C(=C\c2cccs2)C(=O)N2CCOCC2)cc1C | 1.26%
OCC1(CCOc2ccccc2)CCN(Cc2ccncc2)CC1 | -0.954%
N#CC(C(=O)NCCc1ccccc1)c1nc2ccccc2nc1N1CCCCC1 (stereo not shown) | 4.11%
COc1ccc(N(C(=O)Cn2nnc3ccccc32)C(C(=O)NC(C)(C)C)c2ccc(OC)c(O)c2)cc1 (stereo not shown) | 14.6%
O=C(CN(C(=O)c1csnn1)c1ccc2c(c1)OCCO2)NCc1ccc(F)cc1 | -1.13%
COc1ccc(CC(=O)Nc2c(C(=O)N3CCN(c4ncccn4)CC3)oc3ccccc23)cc1 | -21.4%
CC1CCN(CCn2c(=S)[nH]c3ccccc3c2=O)CC1 | 1.9%
CCOC(=O)c1c(CN(CC)CC)oc2ccc(OC)cc12 | -25.8%
COc1ccc(-c2noc(CCC(=O)NCCCN3CCC(C)CC3)n2)cc1 | 9.03%

SMILES | hERG current change (%, negative = inhibition) at 1uM
O=C(Cn1nc(C(F)(F)F)cc1C1CC1)Nc1ccccc1F | 16.1%
CC(=O)Nc1ccc(S(=O)(=O)N2CCN(c3cc(C)nc4ccccc34)CC2)cc1 | -71.6%
CCn1ncc(NC(=S)NCCc2ccccc2)c1C(N)=O | 2.4%
CC(C)=CC(=O)N1CCCC(N2CCN(c3ccc(F)cc3)CC2)C1 (stereo not shown) | 19.1%
CC(=O)N1CCN(c2ccc([N+](=O)[O-])cc2)CC1 | -26%
Cc1ccc2nc3c(c(Nc4ccc5c(c4)OCCO5)c2c1)CCC3.Cl | -5.67%
Cc1csc2nc3cc(C(N)=O)ccc3c(=O)n12 | 10.2%
C/C(=N/NC(=O)CN1CCN(S(=O)(=O)c2ccc(Br)cc2)CC1)c1ccncc1 | -44.3%
COC(=O)c1ccc(CSc2nnc(Nc3cccc(OC)c3)s2)o1 | 10.7%
Cn1c(CCN2CCN(c3ccccn3)CC2)nc2cc(NC(=O)COc3ccc(Cl)cc3)ccc21 | 0.879%
O=C(c1ccc(F)cc1)C1CCN(C(=O)NCc2ccccc2)CC1 | -5.59%
CC12CCC(=O)N1C(C(=O)OCC(=O)Nc1cccc(S(=O)(=O)N3CCCCCC3)c1)CS2 (stereo not shown) | -51.9%
Cc1ccc(C2=NN(CC(=O)NCCN(CC(C)C)CC(C)C)C(=O)CC2)cc1 | -3.88%
CCc1nn(CC(=O)NCCCN2CCN(C)CC2)c(=O)c2cc3sccc3n12 | 5.53%
COc1ccccc1C(=O)N/C(=C\c1cn(C)c2ccccc12)C(=O)NCCCn1ccnc1 | 12.2%
OC(COC(c1ccccc1)c1ccccc1)CN1CCCCC1 (stereo not shown) | -18.5%
COc1nnc(-c2ccc(C)c(S(=O)(=O)NC(C)C)c2)c2ccccc12 | -5.36%
CCOC(=O)CNC(=O)c1cc2c(=O)[nH]c3ccc(C)cc3c2s1 | 11.1%
CCOC(=O)N1CCN(Cc2nc(N)nc(Nc3ccc(Cl)cc3)n2)CC1 | -22.7%
CCN1CCN(C(=O)/C=C/c2ccc(OC)c(OC)c2)CC1 | 14.8%
Cc1ccc(SCCC(=O)NCCSCc2ccccc2C)cc1 | 10.1%
CCC(c1nnnn1CS(=O)(=O)c1ccc(C)cc1)N1CCC(C(N)=O)CC1.Cl (stereo not shown) | -3.7%
